About 7,900 targets were measured; listed, in parts, are those with a hit and a random draw of the rest. About 0.6% of all pairs of compound and target were hits. Values without a mark were called inactive.

Consider 39 targets from the supplement of paper PMC10849652.

Chain of UniProt Q13153 (Q13153 whole entry, looked up): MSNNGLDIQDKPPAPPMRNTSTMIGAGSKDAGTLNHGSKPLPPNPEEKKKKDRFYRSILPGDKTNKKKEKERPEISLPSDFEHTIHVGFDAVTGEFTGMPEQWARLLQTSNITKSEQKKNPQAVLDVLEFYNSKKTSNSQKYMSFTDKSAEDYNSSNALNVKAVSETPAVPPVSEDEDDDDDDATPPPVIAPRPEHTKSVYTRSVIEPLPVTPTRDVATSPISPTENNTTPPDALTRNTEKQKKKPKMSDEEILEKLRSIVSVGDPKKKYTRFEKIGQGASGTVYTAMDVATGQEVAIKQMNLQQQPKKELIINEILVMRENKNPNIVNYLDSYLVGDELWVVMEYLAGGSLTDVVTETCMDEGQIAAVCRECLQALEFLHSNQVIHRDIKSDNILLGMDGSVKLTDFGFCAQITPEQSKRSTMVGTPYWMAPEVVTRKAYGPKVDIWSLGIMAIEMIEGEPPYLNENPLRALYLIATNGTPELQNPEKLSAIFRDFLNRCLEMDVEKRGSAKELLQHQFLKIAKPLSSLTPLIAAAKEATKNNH
Chain of UniProt Q92692 (Q92692 whole entry, looked up): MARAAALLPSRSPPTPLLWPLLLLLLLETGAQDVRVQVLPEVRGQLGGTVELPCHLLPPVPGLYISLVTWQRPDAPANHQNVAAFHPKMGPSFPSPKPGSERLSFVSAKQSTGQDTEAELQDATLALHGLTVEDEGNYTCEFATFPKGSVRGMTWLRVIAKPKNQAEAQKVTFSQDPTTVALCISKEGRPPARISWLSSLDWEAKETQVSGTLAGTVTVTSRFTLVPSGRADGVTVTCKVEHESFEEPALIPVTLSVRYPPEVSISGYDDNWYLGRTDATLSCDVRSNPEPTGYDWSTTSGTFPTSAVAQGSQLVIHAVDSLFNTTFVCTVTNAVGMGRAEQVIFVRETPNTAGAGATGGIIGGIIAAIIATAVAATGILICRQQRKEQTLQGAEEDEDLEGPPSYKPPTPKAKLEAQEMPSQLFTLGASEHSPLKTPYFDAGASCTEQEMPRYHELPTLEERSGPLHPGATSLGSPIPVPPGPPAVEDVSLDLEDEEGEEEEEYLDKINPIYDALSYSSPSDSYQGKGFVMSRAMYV
Chain of UniProt P52701 (P52701 whole entry, looked up): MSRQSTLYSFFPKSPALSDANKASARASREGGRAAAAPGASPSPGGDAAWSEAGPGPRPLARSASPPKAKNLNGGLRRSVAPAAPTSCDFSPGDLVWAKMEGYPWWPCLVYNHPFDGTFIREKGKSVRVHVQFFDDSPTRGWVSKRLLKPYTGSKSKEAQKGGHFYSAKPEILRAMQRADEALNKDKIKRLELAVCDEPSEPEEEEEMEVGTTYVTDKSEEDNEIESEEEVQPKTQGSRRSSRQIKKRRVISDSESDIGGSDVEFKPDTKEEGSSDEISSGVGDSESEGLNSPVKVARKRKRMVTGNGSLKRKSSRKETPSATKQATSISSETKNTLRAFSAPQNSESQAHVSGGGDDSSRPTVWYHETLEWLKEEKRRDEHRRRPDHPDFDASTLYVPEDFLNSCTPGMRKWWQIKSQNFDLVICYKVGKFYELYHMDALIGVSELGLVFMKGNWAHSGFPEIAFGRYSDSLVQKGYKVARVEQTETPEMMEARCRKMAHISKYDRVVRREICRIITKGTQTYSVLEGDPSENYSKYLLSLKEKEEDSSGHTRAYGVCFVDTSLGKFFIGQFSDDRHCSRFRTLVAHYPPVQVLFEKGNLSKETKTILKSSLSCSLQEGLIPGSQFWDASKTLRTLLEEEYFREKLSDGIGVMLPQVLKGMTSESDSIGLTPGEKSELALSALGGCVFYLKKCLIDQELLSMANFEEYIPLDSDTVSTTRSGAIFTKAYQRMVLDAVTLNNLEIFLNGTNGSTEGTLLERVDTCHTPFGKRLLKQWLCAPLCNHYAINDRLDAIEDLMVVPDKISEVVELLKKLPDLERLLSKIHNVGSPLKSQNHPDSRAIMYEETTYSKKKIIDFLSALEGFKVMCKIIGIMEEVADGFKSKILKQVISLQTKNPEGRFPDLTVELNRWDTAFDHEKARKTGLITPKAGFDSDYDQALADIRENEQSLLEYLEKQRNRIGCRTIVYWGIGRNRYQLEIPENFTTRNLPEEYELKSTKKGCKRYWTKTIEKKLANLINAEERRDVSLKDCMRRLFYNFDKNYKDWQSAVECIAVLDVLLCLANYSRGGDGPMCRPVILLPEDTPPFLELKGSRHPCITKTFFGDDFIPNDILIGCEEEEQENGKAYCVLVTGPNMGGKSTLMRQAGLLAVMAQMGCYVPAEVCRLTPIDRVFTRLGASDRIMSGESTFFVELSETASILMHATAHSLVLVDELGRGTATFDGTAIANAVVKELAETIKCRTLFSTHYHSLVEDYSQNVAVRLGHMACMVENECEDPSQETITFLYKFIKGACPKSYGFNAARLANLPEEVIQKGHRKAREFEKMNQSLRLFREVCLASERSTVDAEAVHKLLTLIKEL
Chain of UniProt Q96PU5 (Q96PU5 whole entry, looked up): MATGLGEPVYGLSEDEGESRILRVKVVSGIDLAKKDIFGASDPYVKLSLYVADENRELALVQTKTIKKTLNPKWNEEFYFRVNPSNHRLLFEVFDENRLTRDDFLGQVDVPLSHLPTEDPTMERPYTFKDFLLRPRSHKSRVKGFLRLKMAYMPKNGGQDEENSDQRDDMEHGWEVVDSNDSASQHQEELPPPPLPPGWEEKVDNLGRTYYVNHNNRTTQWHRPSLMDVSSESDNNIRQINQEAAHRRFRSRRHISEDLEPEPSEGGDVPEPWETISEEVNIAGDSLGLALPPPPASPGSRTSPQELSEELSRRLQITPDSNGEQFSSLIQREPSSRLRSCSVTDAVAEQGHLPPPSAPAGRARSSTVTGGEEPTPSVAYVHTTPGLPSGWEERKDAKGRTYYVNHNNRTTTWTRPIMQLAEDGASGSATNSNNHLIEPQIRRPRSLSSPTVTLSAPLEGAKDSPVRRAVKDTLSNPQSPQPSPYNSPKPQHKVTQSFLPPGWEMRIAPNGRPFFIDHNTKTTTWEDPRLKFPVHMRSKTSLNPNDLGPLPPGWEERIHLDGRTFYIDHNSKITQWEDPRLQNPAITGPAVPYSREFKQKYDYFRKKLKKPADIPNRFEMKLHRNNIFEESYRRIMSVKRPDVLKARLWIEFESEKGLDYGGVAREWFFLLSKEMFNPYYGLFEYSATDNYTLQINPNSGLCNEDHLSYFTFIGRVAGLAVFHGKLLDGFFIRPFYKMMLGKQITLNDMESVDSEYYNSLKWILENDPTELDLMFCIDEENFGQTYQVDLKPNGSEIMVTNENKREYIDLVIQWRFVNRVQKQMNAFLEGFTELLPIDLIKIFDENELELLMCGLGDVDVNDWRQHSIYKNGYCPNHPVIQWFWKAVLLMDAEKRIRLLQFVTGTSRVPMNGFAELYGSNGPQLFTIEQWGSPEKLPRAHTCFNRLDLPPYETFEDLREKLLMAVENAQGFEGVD
Chain of UniProt O14950 (O14950 whole entry, looked up): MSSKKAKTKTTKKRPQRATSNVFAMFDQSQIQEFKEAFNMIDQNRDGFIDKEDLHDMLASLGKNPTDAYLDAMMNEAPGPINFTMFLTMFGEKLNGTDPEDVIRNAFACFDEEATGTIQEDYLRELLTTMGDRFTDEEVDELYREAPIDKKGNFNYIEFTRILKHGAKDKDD
Chain of UniProt Q330K2 (Q330K2 whole entry, looked up): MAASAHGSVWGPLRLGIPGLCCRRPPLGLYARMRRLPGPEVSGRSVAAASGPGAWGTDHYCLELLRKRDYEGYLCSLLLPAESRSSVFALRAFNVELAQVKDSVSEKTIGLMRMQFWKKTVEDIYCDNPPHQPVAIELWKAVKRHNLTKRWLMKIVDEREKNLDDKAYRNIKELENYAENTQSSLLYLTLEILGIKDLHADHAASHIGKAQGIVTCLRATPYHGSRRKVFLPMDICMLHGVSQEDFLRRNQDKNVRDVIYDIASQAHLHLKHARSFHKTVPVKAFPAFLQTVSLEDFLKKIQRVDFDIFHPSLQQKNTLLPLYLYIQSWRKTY
Chain of UniProt Q9H081 (Q9H081 whole entry, looked up): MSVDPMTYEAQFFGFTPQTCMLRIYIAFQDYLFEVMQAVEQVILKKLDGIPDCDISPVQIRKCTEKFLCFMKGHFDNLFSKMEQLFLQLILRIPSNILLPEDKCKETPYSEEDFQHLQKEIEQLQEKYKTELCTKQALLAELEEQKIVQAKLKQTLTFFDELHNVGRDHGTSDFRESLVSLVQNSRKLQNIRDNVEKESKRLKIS
Chain of UniProt P03905 (P03905 whole entry, looked up): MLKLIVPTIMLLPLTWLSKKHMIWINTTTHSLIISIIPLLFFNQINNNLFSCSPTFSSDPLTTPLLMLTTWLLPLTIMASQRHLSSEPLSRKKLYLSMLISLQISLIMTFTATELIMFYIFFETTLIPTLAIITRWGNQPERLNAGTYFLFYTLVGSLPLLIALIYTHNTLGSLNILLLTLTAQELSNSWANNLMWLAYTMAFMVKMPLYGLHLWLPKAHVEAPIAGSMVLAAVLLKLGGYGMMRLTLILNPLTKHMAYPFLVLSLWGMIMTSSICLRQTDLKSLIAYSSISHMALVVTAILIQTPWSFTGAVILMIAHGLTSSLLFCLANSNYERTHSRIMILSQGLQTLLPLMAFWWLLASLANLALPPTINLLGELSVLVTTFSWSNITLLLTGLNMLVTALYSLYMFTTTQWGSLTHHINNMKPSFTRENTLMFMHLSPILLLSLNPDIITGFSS
Chain of UniProt P49914 (P49914 whole entry, looked up): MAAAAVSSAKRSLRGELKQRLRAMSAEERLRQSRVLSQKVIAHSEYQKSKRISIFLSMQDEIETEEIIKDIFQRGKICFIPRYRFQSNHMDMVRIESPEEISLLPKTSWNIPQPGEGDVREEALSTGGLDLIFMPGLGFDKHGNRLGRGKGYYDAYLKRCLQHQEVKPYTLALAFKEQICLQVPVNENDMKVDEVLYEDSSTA
Chain of UniProt O00217 (O00217 whole entry, looked up): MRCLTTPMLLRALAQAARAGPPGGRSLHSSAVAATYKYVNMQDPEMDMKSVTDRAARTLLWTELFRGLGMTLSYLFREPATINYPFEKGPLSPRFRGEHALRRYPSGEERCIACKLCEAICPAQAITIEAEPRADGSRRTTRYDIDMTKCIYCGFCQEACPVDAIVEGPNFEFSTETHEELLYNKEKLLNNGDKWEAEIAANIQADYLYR

Compound in one test: c1cc(OCCN2CCCCC2)cc(-c2n[nH]c3ccc(-c4nnc[nH]4)cc23)c1
The experiment in a line: log2 fold change, soluble protein after heating vs DMSO (PISA); higher = thermal stabilisation; K562 cells, 10 uM, 30 min; active = over 0.2 and 3.5 SD of the protein, either way, in both replicates (recomputed). The method in brief:
(§1)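 Aliquots of K562 cells (2×10^6 cells/mL) treated with 10 μM compound for 30 min were heated for 3 min over 48°C-58°C. After pooling and extraction in PBS with 0.5% NP-40 at 4°C, soluble protein from a 21,000xg, 90 min spin was quantified by TMTpro 16plex LC-MS/MS with channel sums equalised. Thermal stability is expressed against control samples, from duplicates, as a log2 fold change.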
In the case of MORC3 (UniProt Q14149), the log2 fold change was 0.089.
MRPS31 (UniProt Q92665): the log2 fold change is -0.083.
Still for that read-out and setting: under MRPS9 (UniProt P82933) stands -0.081; under NDUFA9 (UniProt Q16795), 0.017.
For the target OSTM1 (UniProt Q86WC4), the log2 fold change was -0.037.
On the same count and under the same terms, under MRPS24 (UniProt Q96EL2) stands -0.105; under NDUFS4 (UniProt O43181), -0.039; under OXSR1 (UniProt O95747), 0.018.
Still for that read-out and setting: under MIS12 (UniProt Q9H081) stands -0.081.
Still for that read-out and setting: under NGLY1 (UniProt Q96IV0) stands -0.059; under MND1 (UniProt Q9BWT6), -0.146.
Consider NOL7 (UniProt Q9UMY1), for which the log2 fold change is -0.218.
Same read-out and setting: under NDFIP1 (UniProt Q9BT67) stands 0.007; under MTHFS (UniProt P49914), -0.057.
Consider MRPL50 (UniProt Q8N5N7), for which the log2 fold change was -0.078.
Regarding NEDD4L (UniProt Q96PU5), the log2 fold change is -0.034.
Still for that read-out and setting: to NUCKS1 (UniProt Q9H1E3) belongs 0.079.
Still for that read-out and setting: under MOV10 (UniProt Q9HCE1) stands -0.164; under NUDT21 (UniProt O43809), -0.131; under OGFR (UniProt Q9NZT2), -0.092.
On the same count and under the same terms, to MSH6 (UniProt P52701) belongs 0.097; to NECTIN2 (UniProt Q92692), -0.006.
For MKNK1 (UniProt Q9BUB5), the log2 fold change was -0.042.
Take PAK1 isoform 2 (UniProt Q13153): the log2 fold change was -0.032.
Same read-out and setting: to MSH3 (UniProt P20585) belongs -0.019.
On the same count and under the same terms, under PACS1 (UniProt Q6VY07) stands -0.113.
Still for that read-out and setting: to NA, A0A0B4J2A0 belongs -0.012.
Turning to MSTO1 (UniProt Q9BUK6), the log2 fold change is 0.017.
The same measure, in the same setting: under NDUFAF6 (UniProt Q330K2) stands -0.031; under NRF1 isoform 4 (UniProt Q16656), 0.04.
In the case of NNMT (UniProt P40261), the log2 fold change is 0.139.
Same read-out and setting: under NDUFS8 (UniProt O00217) stands -0.041; under NCKAP1 isoform 2 (UniProt Q9Y2A7), 0.046; under MYH10 isoform 3 (UniProt P35580), 0.013.
Same read-out and setting: to MYL12B (UniProt O14950) belongs 0.026; to OSBPL8 (UniProt Q9BZF1), -0.129; to NAP1L1 (UniProt P55209), 0.069.
Same read-out and setting: under NOP53 (UniProt Q9NZM5) stands -0.152; under MT-ND4 (UniProt P03905), -0.057.

Compound in a further test: c1cn2cc(-c3ccc4cn[nH]c4c3)nc(Nc3ccc(N4CCOCC4)cc3)c2n1 [entospletinib]
Described as above. A digest of the protocol: as §1
MORC3 (UniProt Q14149): the log2 fold change is -0.088.
Still for that read-out and setting: to MRPS31 (UniProt Q92665) belongs 0.065; to MRPS9 (UniProt P82933), 0.087; to NDUFA9 (UniProt Q16795), -0.011.
The same measure, in the same setting: to OSTM1 (UniProt Q86WC4) belongs 0.118; to MRPS24 (UniProt Q96EL2), 0.086; to NDUFS4 (UniProt O43181), 0.069.
The same measure, in the same setting: to OXSR1 (UniProt O95747) belongs -0.058; to MIS12 (UniProt Q9H081), -0.003; to NGLY1 (UniProt Q96IV0), 0.081.
For the target MND1 (UniProt Q9BWT6), the log2 fold change was 0.047.
On the same count and under the same terms, under NOL7 (UniProt Q9UMY1) stands 0.033; under NDFIP1 (UniProt Q9BT67), -0.003; under MTHFS (UniProt P49914), 0.127.
Same read-out and setting: to MRPL50 (UniProt Q8N5N7) belongs -0.005.
Still for that read-out and setting: to NEDD4L (UniProt Q96PU5) belongs 0.046; to NUCKS1 (UniProt Q9H1E3), -0.02; to MOV10 (UniProt Q9HCE1), 0.14.
In the case of NUDT21 (UniProt O43809), the log2 fold change is 0.016.
Take OGFR (UniProt Q9NZT2): the log2 fold change is -0.008.
Same read-out and setting: under MSH6 (UniProt P52701) stands -0.053.
As for NECTIN2 (UniProt Q92692), the log2 fold change was -0.016.
Still for that read-out and setting: under MKNK1 (UniProt Q9BUB5) stands 0.01; under PAK1 isoform 2 (UniProt Q13153), -0.02; under MSH3 (UniProt P20585), -0.095.
Still for that read-out and setting: to PACS1 (UniProt Q6VY07) belongs 0.046; to NA, A0A0B4J2A0, 0.021.
On the same count and under the same terms, to MSTO1 (UniProt Q9BUK6) belongs -0.068; to NDUFAF6 (UniProt Q330K2), -0.121.
As to NRF1 isoform 4 (UniProt Q16656), the log2 fold change is -0.041.
Still for that read-out and setting: under NNMT (UniProt P40261) stands 0.042.
Turning to NDUFS8 (UniProt O00217), the log2 fold change was -0.012.
On the same count and under the same terms, to NCKAP1 isoform 2 (UniProt Q9Y2A7) belongs -0.041; to MYH10 isoform 3 (UniProt P35580), -0.073; to MYL12B (UniProt O14950), -0.03.
On the same count and under the same terms, under OSBPL8 (UniProt Q9BZF1) stands 0.084; under NAP1L1 (UniProt P55209), 0.028; under NOP53 (UniProt Q9NZM5), -0.001.
Still for that read-out and setting: to MT-ND4 (UniProt P03905) belongs 0.022.
